# Nrf2 block = Nrf2 qHTS screen for inhibitors; AID 504444, 2011; A549 ARE-Fluc reporter, luciferase luminescence, 18-24 h; actives 2.1% (n = 360,000); Potency, µM (series often up to 46 µM), for the others: top-dose activity change, negative = inhibition, usual class: inhibitors; further: on the % scale 0 is the no-effect control and ±100 the full control effect; nearly all actives have a fitted effect of over 60% in size
#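 Concentration-response testing used A549 ARE_Fluc cells at 5000 cells/well. Following an 18-24 h compound incubation, viability was read by fluorescence (Ex 405/Em 525) and luciferase output by luminescence.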
# Nrf2 activator = qHTS of Nrf2 Activators; AREc32 ARE-luciferase reporter (MCF7-derived line), luminescence, 24 h; Potency, µM (doses to about 46.1 µM), for inactives: at the top dose activation, actives largely listed as activators; actives 0.31% (n = 410,000); AID 624171, 2012; further: % of control where 0% means no effect; nearly all actives have a fitted effect of over 65% in size
#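 Luciferase luminescence (Steady-Glo, 30 min at room temperature) served as the read-out of ARE activation in AREc32 cells treated with compounds for 24 hr at 37 deg C.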
# ATXN2 expr inh = Primary qHTS for Inhibitors of ATXN expression | HEK-293 ATXN2-luciferase reporter, luminescence, 24 h | AID 1745845, 2022 | Potency, µM (titrated, usually from 57 µM), without a hit: at the top dose activity change, negative = inhibition, hits mostly inhibitors | actives 0.72% (n = 360,000); further: on the % scale 0 is the no-effect control and ±100 the full control effect; nearly all actives have a fitted effect of over 55% in size
#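 ATXN2-luciferase reporter cells (luciferase flanked by upstream and downstream ATXN2 gene portions) were treated 24 h at 37 °C with compounds at up to 57 uM. SteadyGlo luminescence gave expression; GF-AFC fluorescence gave viability.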
# A549 tox = Nrf2 qHTS screen for inhibitors: counterscreen for cytotoxicity | A549 ARE-Fluc cells, CellTiter-Fluor viability, 18-24 h | Potency, µM (top dose mostly 46 µM), for inactives: at the top dose activity change, negative = cytotoxicity, hits mostly inhibitors | actives 0.16% (n = 390,000); further: on the % scale 0 is the no-effect control and ±100 the full control effect
#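 Cytotoxicity counterscreen: CellTiter-Fluor fluorescence was measured in A549 ARE_Fluc cells after 18-24 h of compound exposure in a concentration series. The subsequent BugLite luminescent read reports ARE-luciferase activity.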
# ATXN viability = Viability Counterscreen for Primary qHTS for Inhibitors of ATXN expression | AID 651635, 2014 | S2 cells (HEK-293 line with an ATXN2-luciferase reporter) viability, CellTiter-Fluor protease fluorescence, 24 h | actives 0.49% (n = 400,000) | Potency, µM (top dose mostly 56.7 µM), usual class: cytotoxic; further: nearly all actives have a fitted effect of over 40% in size
# Starred values were filed as active, the others as inactive; i = inactive; ? = inconclusive; · = no result shown; [ ] = dose if it differs, or a comment. In the library only some 2.9% were active in any assay of this set; here they are far more common. The call rests on the fitted dose curve; in most records, active means well fitted curve in the direction sought with a large enough effect; inconclusive means small, poorly fitted or top-dose-only effect, or another doubt; inactive means no such curve, though single readings can be large; an effect the other way counts as inactive or inconclusive. Potency means the concentration at half of the fitted maximal effect.
SMILES,Nrf2 block,Nrf2 activator,ATXN2 expr inh,A549 tox,ATXN viability
CCc1cccc(CC)c1NC(=O)c1c(C)oc2ccc(O)c(CN3CCCC3)c12,19.6%,3.9%,-24.8%,-8.3%,15.8µM*
Cc1cc(C)c(CN2CCN(C(=O)Cn3cnc(C(=O)Nc4ccc(C)c(C)c4)n3)CC2)c(C)c1,?,0.4%,?,?,?
CCn1c(SCC(=O)c2c[nH]c3ccccc23)nnc1-c1cccs1,-16.0%,11.2µM*,-8.7%,-10.2%,i
COc1cc(N2CCC(N3CCN(C)CC3)CC2)ccc1Nc1ncc(Cl)c(Nc2ccccc2S(=O)(=O)C(C)C)n1,·,·,19.3µM*,·,·
CCOc1ccc(NC(=O)CN(C)C(=O)c2cc([N+](=O)[O-])ccc2N2CCCCC2)cc1OCC,3.3%,-0.4%,-14.7%,-18.4%,i
COC(=O)c1ccc(OC)c(CSc2nnc(COc3ccc(OC)cc3)o2)c1,13µM*,0.6%,-1.4%,·,i
COc1ccc(-c2nc3sc(CCNC(=O)c4cc(Cl)ccc4OC)c(C)n3n2)cc1,·,3.2%,?,?,25.1µM*
Cc1ccc2c(CC(=O)Nc3ccc(S(=O)(=O)N4CCCC(C)C4)cc3)coc2c1 (stereo not drawn),20.6µM*,0.7%,?,-8.0%,?
CCn1cc(C(=O)NCc2cccc(F)c2)c(=O)c2cc(F)c(N3CCN(C(=O)c4ccco4)CC3)cc21,?,3.0%,35.5µM*,?,?
Cc1ccccc1/C=C1\Oc2ccccc2C1=O,6.6%,12.6µM*,16.6%,-5.3%,i
Cc1ccc2c(C)c(C(=O)N3CCN(Cc4ccc5c(c4)OCO5)CC3)oc2c1C,?,0.2%,18.5%,-4.6%,i
COc1ccc(-c2csc(NC(=O)CSCc3c(C)noc3C)n2)c(OC)c1,16.4µM*,5.7%,-3.1%,-14.7%,i
COc1ccc(-c2cc(C(=O)Nc3cc(Cl)ccc3O)no2)cc1,?,2.1%,2.5%,0.4%,i
CCOc1ccc(-n2nc3ccc(NC(=O)c4ccc(-c5cccc(Cl)c5)o4)cc3n2)cc1,14.6µM*,0.7%,·,-15.5%,·
O=S(=O)(c1ccc(Cl)cc1)N1CCC(c2ccncc2)CC1,·,-1.2%,·,4.8%,·
O=C(Oc1c(CN2CCOCC2)cc(Cl)c2cccnc12)c1ccccc1Cl,-23.1%,?,?,-24.4%,?
CCOC(=O)N1CC=C2C(C#N)=C(N)C(C#N)(C#N)[C@H](c3ccccc3OCC)[C@H]2C1,16.4µM*,8.4%,4.6%,?,i
CC(C)(C)OC(=O)N1CCCC(C(=O)Nc2cccc(C(=O)NCCCc3ccccc3)c2)C1 (stereo not drawn),?,4.4%,?,2.0%,?
CCCN(CCC)CCNC(=O)C1CCN(Cc2nc(-c3ccc(Cl)cc3)oc2C)CC1,6.9%,-0.8%,?,?,15.8µM*
Cc1nn2c(NCCN3CCOCC3)c3c(nc2c1-c1ccccc1)CCCC3,-26.4%,2.7%,?,-3.7%,i
CCOC(=O)c1nc(Nc2ccc(OC)cc2)c2ccccc2n1,-1.7%,-0.3%,-7.4%,-1.8%,i
COc1cccc(CNc2nc(NCc3ccccc3)nc3ccsc23)c1,·,-0.9%,?,·,i
CN(CCC#N)C(=O)COC(=O)c1ccccc1C(=O)c1ccc(Cl)c([N+](=O)[O-])c1,-27.1%,15.8µM*,-36.6%[11.3 µM],-17.2%,·
O=C(COc1ccc(/C=N/NC(=O)c2cc3ccccc3o2)cc1Cl)Nc1ccccc1,?,8.7%,10µM*,?,8.91µM*
COc1ccc(-c2cc(C(F)(F)F)n3nc(C(=O)NCC45CC6CC(CC(C6)C4)C5)cc3n2)cc1,14.6µM*,-0.5%,8.0%,-10.2%,i
SMILES,Nrf2 block,Nrf2 activator,ATXN2 expr inh,A549 tox,ATXN viability
Cc1nc(Nc2c(Cl)cccc2Cl)sc1C(=O)Nc1ccccc1,-28.9%,-0.7%,-19.9%,-0.8%,i
Cc1[nH]c(C=C2C(=O)Nc3ccccc32)c(C)c1CCC(=O)O,·,·,1.09µM*,·,·
CN1CCN(CC(O)Cn2c3ccccc3c3ccccc32)CC1 (stereo not drawn),17.7%,3.7%,·,11.0%,i
O=C(Nc1nnc(-c2ccccc2SCc2ccccc2)s1)Nc1ccccc1F,16.8%,4.5%,15.1%,-2.0%,?
O=C(Nc1ncccc1O)c1ccc(S(=O)(=O)Nc2ccccc2)cc1,-20.8%,11.2µM*,79.8%,0.5%,i
CCN1CCc2c(sc(NC(=O)CSc3ccccc3)c2-c2nc3ccccc3s2)C1,-5.8%,15.0%,·,-1.8%,·
COc1ccc(C(=O)Nc2ccc(NC(=O)c3cccs3)cc2)cc1Cl,-12.2%,-0.4%,·,-0.6%,?
O=C(N/N=C/c1cc(Br)ccc1O)C(=O)Nc1ccccc1OC(F)(F)C(F)F,·,-0.4%,3.16µM*,-7.7%,i
CCOC(=O)C1=C(CSCc2ccccc2)NC(=O)NC1c1cc(C)ccc1C (stereo not drawn),18.4µM*,0.4%,?,?,i
Cc1ccc(-c2nc(Nc3cccc(O)c3)c3ccccc3n2)cc1,2.0%,6.1%,-30.3%,7.5%,i
CN(CCc1ccccc1)C(=O)c1ccc(NC(=O)Cc2ccc(NC(=O)C3CCCN(C(=O)c4ccccc4)C3)cc2)cc1 (stereo not drawn),?,5.5%,2.7%,-4.6%,i
COc1ccc(-n2ncc(C(=O)NCc3ccccc3)c2C2CCN(C(=O)OC(C)(C)C)CC2)cc1,-10.6%,-0.1%,·,-2.0%,·
COC(=O)c1cc(NC(=O)Cc2ccc(OC)c(OC)c2)cc(C(=O)OC)c1,-0.9%,0.1%,-4.4%,-0.5%,i
COc1ccc(C(=O)Nc2ccc(C(=O)c3ccccc3)cc2)cc1,9.2µM*,0.0%,-18.4%,-6.4%,i
COc1ccc(C(=O)Nc2ccccn2)cc1S(=O)(=O)N1CCOCC1,12.7%,14.2%,5.0%,0.6%,?
CCOc1ccc(S(=O)(=O)Nc2ccc(C(=O)N3CCCC3)cc2)cc1,-21.9%,-0.6%,-6.0%,1.6%,i
C=CCc1ccc(OCCOc2ccc(/C=N/n3cnnc3)cc2OCC)c(OC)c1,23.3%,0.2%,0.0%,-4.2%,i
Cc1ccc(S(=O)(=O)N[C@@H](Cc2ccccc2)C(=O)CCl)cc1,18.4µM*,6.2%,?,-10.1%,31.6µM*

# Assay outcomes deposited in PubChem by National Center for Advancing Translational Sciences (NCATS).
